An excerpt weighted towards active compounds, which were near 6.9% of everything screened.
CSC inhib = blocks cancer stem cells; inhibition, % at 7.5 µM; cancer stem cell-like cells viability, luminescence; hit rate 1.1% among 300,000; in the data active = inhibition above about 75%; inconclusive = no clear call, values can overlap the other calls; tested in HMLE shEcad cells
Beta cell apopt = blocks beta cell apoptosis; INS-1E cytokine-induced death, ATP luminescence, 48 h; percent of positive-control rescue, neutral wells zero; AID 435005; protection from apoptosis, % (test concentration not listed); hit rate 0.8% among 300,000;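 active = Every replicate reaches about 75%, or at least half do and their mean reaches it too, limit read from the data; inconclusive = At least half of replicates reach the limit but their mean does not; inactive = Under half of replicates reach the limit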;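 also: 0% = cytokine-treated negative control wells and 100% = positive control rescue; higher means more ATP so stronger rescue from cytokine killing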
GRIN3A LBD mod = modulators (binders) of human NR3A ligand-binding domain. hit rate 2.5% among 340,000. Tm shift relative to glycine control, % at 25 µM. NR3A LBD differential scanning fluorimetry, Tm shift; 0% = protein alone, 100% = glycine-bound protein. AID 1259313;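 active = melting temperature shift of at least 10% of the positive control shift, at one fixed dose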
Mdm2-MdmX inh = human Mdm2/MdmX binding inhibition | O15151+Q00987 | SaOS-2 split-luciferase Mdm2/MdmX complementation, luminescence | inhibition, % at 8 µM | hit rate 3% among 330,000;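 active = inhibition of at least 50% at 8 µM in the primary screen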
Target sequence (O15151 whole entry, looked up): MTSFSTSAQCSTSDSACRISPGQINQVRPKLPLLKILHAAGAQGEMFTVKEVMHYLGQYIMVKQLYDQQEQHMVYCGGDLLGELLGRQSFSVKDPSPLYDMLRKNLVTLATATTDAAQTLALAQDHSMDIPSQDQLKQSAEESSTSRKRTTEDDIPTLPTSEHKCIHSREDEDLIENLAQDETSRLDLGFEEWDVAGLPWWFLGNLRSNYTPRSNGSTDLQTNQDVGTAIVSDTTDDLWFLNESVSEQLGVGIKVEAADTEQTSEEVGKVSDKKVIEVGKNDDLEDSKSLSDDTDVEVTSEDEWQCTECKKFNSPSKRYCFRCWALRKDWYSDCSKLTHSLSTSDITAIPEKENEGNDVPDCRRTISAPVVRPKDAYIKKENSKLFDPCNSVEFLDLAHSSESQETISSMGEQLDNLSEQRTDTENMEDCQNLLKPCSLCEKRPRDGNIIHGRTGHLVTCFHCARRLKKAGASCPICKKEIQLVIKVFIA
Target sequence (Q00987 whole entry, looked up): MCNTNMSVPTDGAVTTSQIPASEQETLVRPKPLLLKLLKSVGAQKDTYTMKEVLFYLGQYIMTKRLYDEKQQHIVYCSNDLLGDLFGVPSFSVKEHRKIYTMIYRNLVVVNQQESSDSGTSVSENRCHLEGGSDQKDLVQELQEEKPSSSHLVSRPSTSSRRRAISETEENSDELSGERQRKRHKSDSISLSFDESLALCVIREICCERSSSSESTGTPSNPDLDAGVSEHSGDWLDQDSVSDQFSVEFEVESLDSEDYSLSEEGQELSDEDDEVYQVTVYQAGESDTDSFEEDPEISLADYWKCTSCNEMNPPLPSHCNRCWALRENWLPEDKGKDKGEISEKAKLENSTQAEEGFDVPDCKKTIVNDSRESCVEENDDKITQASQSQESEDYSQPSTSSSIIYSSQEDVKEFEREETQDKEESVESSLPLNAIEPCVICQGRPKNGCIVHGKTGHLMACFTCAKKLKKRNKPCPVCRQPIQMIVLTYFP
SKKanGAS inh = blocks kanamycin growth of S. pyogenes SKKanGAS strain | BacTiter-Glo, 6 h | inhibition, % at 7.5 µM | hit rate 1.3% among 300,000;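 active = mean replicate score, as percent of positive control median, at least 50; inconclusive = mean below 50 but one replicate at or above 50; inactive = mean and every replicate below 50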;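 also: strain carries kanamycin resistance gene driven by streptokinase promoter and grows in 40 µg/ml kanamycin; loss of luminescence reflects streptokinase promoter inhibition or plain growth inhibition; 0% = median of DMSO wells and 100% = positive control at its reference dose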
MPTP block = permeability transition pore inhibition | inhibition, % at 10 µM | hit rate 1.4% among 360,000 | isolated mouse mitochondria, Ca2+ swelling absorbance, 30 min | AID 602449;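 active = inhibition of 50% or more, scaled per plate between neutral and stimulator controls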;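 also: 0% = DMSO wells given calcium and 100% = 1 mM EGTA wells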
MPTP counter = mitochondrial membrane potential, counter-screen | isolated mitochondria, Rhodamine 123 fluorescence | hit rate 78% among 5,000 | inhibition, % at 10 µM | shares compounds with MPTP block; in the data active = inhibition above about 22%;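 also: 0% = DMSO vehicle and 100% = positive control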
MPTP abs DR = dose response confirmation of mitochondrial permeability transition pore inhibitors; hit rate 58% among 780; shares compounds with MPTP block; isolated mitochondria swelling, absorbance; IC50, µM; in the data active = IC50 below about 20 µM
MPTP cs DR = active in counter-screen for permeability transition pore inhibitors; shares compounds with MPTP block; isolated mitochondria counterscreen, fluorescence read-out; IC50, µM; hit rate 49% among 780; in the data active = IC50 below about 80 µM
Active calls of the source: *; i = inactive; ? = inconclusive; / = no result given.

SMILES	CSC inhib	Beta cell apopt	GRIN3A LBD mod	Mdm2-MdmX inh	SKKanGAS inh	MPTP block	MPTP counter	MPTP abs DR	MPTP cs DR
Cc1ccc(NC(=O)c2cccc(S(=O)(=O)N3CCc4ccccc4C3)c2)nc1	24.3	-4.6	-2.4	-2.6	1.3	-0.7	/	/	/
Cc1ccc(-c2nn(-c3ccccc3)cc2CNCc2ccccc2)cc1	72.8	-1.7	-3.5	35.6	16.0	95.7*	-3.1	4.71*	30.5*
Cc1ccc2nc(C(Cl)(Cl)Cl)nc(N/N=C/c3ccncc3)c2c1	-8.9	4.0	-6.4	-0.6	8.1	-1.2	/	/	/
COc1ccc(NC(=O)COc2ccccc2)cc1Cl	-0.7	2.8	-5.8	9.1	-2.6	-0.1	/	/	/
CCOc1ccccc1CN1CCCC(C(=O)Nc2cccc(-n3cccn3)c2)C1 (centres undefined)	/	0.7	0.1	26.4	-8.3	58.2*	8.6	6.84*	18.5*
CCOc1cc(CNCCSc2nnnn2C)cc(Br)c1OCc1ccc(F)cc1	11.4	6.3	-5.7	-0.9	-5.8	92.6*	7.4	i	22.8*
O=C(NCc1cccc(C(F)(F)F)c1)c1[nH]c(C(F)(F)F)nc1-c1ccccc1	/	/	/	/	/	50.8*	99.1*	/	/
Oc1ccccc1C1SC(c2ccccc2O)SC(c2ccccc2O)S1 (centres undefined)	/	/	-407.9	/	/	8.9	/	/	/
COc1cccc2c1C(=O)c1c(O)c3c(c(O)c1C2=O)C[C@@](O)(C(=O)CO)C[C@@H]3OC1CC(N)C(O)C(C)O1 (some centres undefined)	/	/	-8.4	/	/	5.3	/	/	/
CC(C)(C)NS(=O)(=O)c1ccc2nc(NC(=O)c3ccc(N4C(=O)CCC4=O)cc3)sc2c1	-12.8	-8.3	0.5	4.2	3.9	-1.0	/	/	/
CN(C)CCNc1ncnc2c1cnn2-c1ccc(Cl)cc1	12.4	7.2	3.6	15.9	-0.9	78.0*	-19.6	8.36*	>80
COc1cccc(COCC(O)CN2CCC(C(N)=O)CC2)c1 (centres undefined)	-5.2	/	1.8	-5.3	-0.3	1.4	/	/	/
COc1ccccc1CNc1nc(NC(C)C)nc2cc(-c3ccccc3)sc12	/	/	/	/	/	75.0*	100.9*	/	/
Cc1ccc(COn2c(-c3ccc(Cl)cc3)nc3ccc([N+](=O)[O-])cc32)cc1	52.7	/	-0.3	-75.9	-15.4	88.2*	83.9*	/	/
COc1cccc(NC(=O)CSc2ncnc3c2cnn3Cc2ccccc2)c1	12.4	-8.2	-5.8	5.3	11.1	55.2*	39.5*	/	/
CCOC(=O)c1ccc(-n2cccc2/C=C2\NC(=O)NC2=O)cc1	45.9	3.5	-1.1	43.5	/	3.0	/	/	/
Cc1ccc(Nc2nnc(SC(C)C(=O)NCC3CCCO3)s2)cc1 (centres undefined)	-7.8	-1.8	-3.6	15.9	/	-0.7	/	/	/
C[C@H](NC(=O)[C@@H]1Cc2ccccc2CN1)C(=O)NCC1CCCO1 (some centres undefined)	-3.3	0.0	-0.8	17.2	4.0	-1.3	/	/	/
O=C(CSc1ccc(F)cc1)Nc1ccc(Br)cc1	9.2	-0.3	-3.2	-90.8	-3.5	58.1*	67.0*	/	/
CCOC(=O)C(C)On1c(-c2ccc(Cl)cc2)nc2ccc([N+](=O)[O-])cc21 (centres undefined)	-15.2	23.1	9.1	-15.7	-6.3	89.4*	108.4*	/	/
O=C(COC(=O)c1ccc(Br)c(S(=O)(=O)N2CCOCC2)c1)NCCc1ccccc1	1.8	1.6	2.6	-21.4	/	-1.4	/	/	/
CC(C)(C)C(=O)NC(=S)NNC(=O)C(c1ccccc1)c1ccccc1	57.8	67.6	-1.2	42.3	9.8	92.2*	-8.0	/	/
O=C(CCN1CCN(c2ccccc2F)CC1)c1ccc(Br)cc1	/	-12.0	7.9	-2.3	5.1	112.5*	6.0	i	52.8*
COc1ccc(OC)c(NC(=O)c2ccccc2N(Cc2ccccc2)S(C)(=O)=O)c1	-12.1	1.9	-0.1	11.9	-6.3	0.6	/	/	/
CCCCCCc1cc2cc(-c3nnc(-c4ccccc4OC)o3)c(=O)oc2cc1O	?	/	23.8*	18.0	8.5	83.9*	5.2	/	/

Bioassay records deposited in PubChem BioAssay by several laboratories.
